Hit rate of the full screen: of about 220,000 compounds, about 2,000 (0.91%) were called active. Inconclusive results (about 2%) are left out. Not all results are given here. Results with a measured potency or affinity are listed apart. Unmarked numbers belong to inactive results. Rule as the data show it: inconclusive = inhibition above about 80% without an active follow-up result; inactive = below that; test concentration not stated here.
Test: M. tuberculosis H37Rv growth inhibitors, H37Rv strain (AID 1626);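 also: bacteria incubated seven days before Alamar blue readout; 0% = bacteria only wells and 100% = bacteria with antibiotic wells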
Conditions: hits give high values, concentration not given here
COC(=O)c1ccccc1NC(=O)CSc1nnc(-c2ccc(C)cc2)o1 gave an inhibition of 6.5%. Molecule O=C(OCC#CCSc1nnc(-c2cccc3ccccc23)o1)c1ccco1 has an inhibition of 64.9%. Molecule Cc1ccc(-c2nnc(-c3ccc(NC(=O)c4ccco4)cc3)o2)cc1 has an inhibition of 6.39%. For O=C(OCc1nnc(-c2ccccc2)o1)c1ccco1, the inhibition was 5.59%. Cc1ccc(CN2CCc3c(OCC(=O)Nc4cc(C)ccc4C)cccc3C2=O)cc1 showed an inhibition of 4.57%. For CC1CCCCN1S(=O)(=O)c1ccc(S(=O)(=O)N2CCN(c3ccccc3)CC2)cc1 (stereo not drawn), the inhibition was -4.53%. Work on O=C(c1ccco1)N1CCN(S(=O)(=O)c2ccc(C3CCCCC3)cc2)CC1 yielded an inhibition of -4.85%. In the case of CCOc1ccc(N2C(=O)CNC2=S)cc1, the inhibition is reported as -2.82%. For CCOc1ccc(N2CC(=O)N(c3ccc(OCC)cc3)CC2=O)cc1, the inhibition was -2.5%. Molecule CCOC(=O)c1cnc2ccc(OC)cc2c1NCc1ccccc1 has an inhibition of 20.8%. With CCOC(=O)c1cnc2ccc(OCC)cc2c1NCc1cccnc1 the inhibition was 10.7%. Work on CCSc1nnc(NC(=O)C2Cc3ccccc3CN2C(=O)c2ccco2)s1 (stereo not drawn) yielded an inhibition of -9.18%. Molecule COC(=O)CC1COc2ccccc2N1C(=O)c1ccc(OC)cc1 (stereo not drawn) has an inhibition of -4.78%. With COc1ccccc1C1C([N+](=O)[O-])=C(N)Oc2c1c(=O)oc1ccccc21 (stereo not drawn) the inhibition was -2.62%. For N#CC1=C(N)NC(SCC(=O)c2ccc(Br)cc2)=C(C#N)C12CCCCC2, the inhibition was 79.4%. For N#CC1=C(N)NC(SCC(=O)c2ccc(Cl)cc2)=C(C#N)C12CCCC2, the inhibition was 21.4%. In the case of CCN(CC)CCOC(=O)c1ccc(NC(=O)c2cn(-c3ccccc3)nc2-c2cccs2)cc1, the inhibition is reported as 31.3%. Cc1c(CN2CCCCC2C)c(=O)n(-c2ccccc2)n1C (stereo not drawn) gave an inhibition of -1.26%. In the case of Cc1cc(N2CCN(C)CC2)nc2ccc(NC(=O)c3cccnc3Cl)cc12, the inhibition is reported as -11.1%. For Cc1nc2ccc(NC(=O)N(C)c3ccccc3)cc2s1, the inhibition was 76.8%. In the case of CCN1CCN(c2cc(C)c3cc(NC(=O)c4ccc(Br)o4)ccc3n2)CC1, the inhibition is reported as -5.55%. CCCC(=O)Nc1nc2ccc(NC(=O)c3ccc(Br)o3)cc2s1 gave an inhibition of -1.78%. With CNC(=O)Nc1ccc2nc(C)sc2c1 the inhibition was -3.76%. Work on CCN1CCN(c2cc(C)c3cc(NC(=O)c4cccnc4Cl)ccc3n2)CC1 yielded an inhibition of -2.95%. Cc1cc(N2CCN(C)CC2)nc2ccc(NC(=O)c3ccc(Br)o3)cc12 showed an inhibition of 5.2%. Cc1nc2ccc(NC(=O)c3ccco3)cc2s1 gave an inhibition of 5.89%. In the case of COC(=O)/C=C1\C(=O)N(c2nc3ccccc3s2)C(=S)N1c1ccc(F)cc1, the inhibition is reported as 3.22%. Work on O=C(N/C(=C\c1ccccc1)C(=O)N1CCN(CCO)CC1)c1ccccc1 yielded an inhibition of -6.53%. In the case of Cn1cc(C(=O)NP(=O)(N2CCOCC2)N2CCOCC2)c2ccccc21, the inhibition is reported as 4.83%. CCc1nc(SCc2ccc(C(=O)OC)o2)n[nH]1 showed an inhibition of 1.73%. Work on COc1cc(C(=O)Nc2ccc(-n3cnnn3)c(C)c2)cc(OC)c1OC yielded an inhibition of -2.46%. Work on Cc1ccc2[nH]c(=O)c(CN(Cc3ccco3)S(=O)(=O)c3c(C)ccc4nsnc34)cc2c1 yielded an inhibition of 1.42%. COc1ccc(NC(=O)C/C(C)=N/NC(=O)C(=O)NC(C)C)c(OC)c1 showed an inhibition of -3.77%. O=C(O)Cc1ccc(NC(=O)c2cnccn2)cc1 gave an inhibition of 2%. In the case of CCOc1ccc(NC(=O)c2cnccn2)cc1, the inhibition is reported as 7.63%. Molecule CCOC(=O)c1ccc(NC(=O)c2cnccn2)cc1 has an inhibition of 38.2%. Molecule CCCCOC(=O)c1ccc(NC(=O)c2cnccn2)cc1 has an inhibition of 79.1%. Work on COCCNc1ccc(-c2nn(C)c(=O)c3ccccc23)cc1[N+](=O)[O-] yielded an inhibition of -0.74%. For CN1CCN(C(=O)c2ccc(N3CCCC3=O)cc2)CC1, the inhibition was -13.8%. For COc1c(C)cccc1C(=O)Nc1ccc(N2CCOCC2)c(Cl)c1, the inhibition was 6.42%. C/C(=N/NC(=O)CNC(=O)CCc1ccccc1)c1ccc(Cl)cc1 gave an inhibition of -2.99%. Molecule O=C(Oc1ccccc1)c1c(Cl)cccc1P(=O)(O)O has an inhibition of -3.52%. CCCc1nnc(-c2cc(OC)c(OC)c(OC)c2)o1 gave an inhibition of 0.88%. Work on Nc1nnc(SCCCC(=O)c2ccc(F)cc2)s1 yielded an inhibition of 7.95%. Nc1nnc(SCCCC(=O)c2ccc(Br)cc2)s1 gave an inhibition of 0.26%. Work on Cc1c(C(=O)O/N=C(\N)c2ccccn2)cccc1[N+](=O)[O-] yielded an inhibition of -0.03%. Molecule COc1ccc(CSc2cccc3cccnc23)cc1[N+](=O)[O-] has an inhibition of -0.94%. With O=[N+]([O-])c1ccccc1OCCOCCOc1cccc2cccnc12 the inhibition was -5.36%. For CCc1nc2ccccc2c(C(=O)Oc2cccc3cccnc23)c1C, the inhibition was 22.1%. Molecule Cc1c(C(=O)Nc2cccc3cccnc23)oc2ccccc12 has an inhibition of -1.97%. In the case of NC(=O)c1ccc(Oc2cccc3cccnc23)c([N+](=O)[O-])c1, the inhibition is reported as 49.5%. In the case of COc1ccccc1NC(=O)N1CCN(c2ccc(F)cc2)CC1, the inhibition is reported as 4.69%. Molecule COCCCNC(=S)N1CCC(NC(=O)c2ccco2)CC1 has an inhibition of 0.03%. Molecule CCCCOC(=O)N/N=C/C=C/c1ccccc1 has an inhibition of 5.74%. For COc1ccc2[nH]cc(CCNC(=S)NC3CCCC3)c2c1, the inhibition was 4.31%. In the case of NNC(=O)c1ccc(Cn2cc(Br)cn2)o1, the inhibition is reported as -4.47%. CCn1cnc2cc(NCc3cccs3)ccc21 gave an inhibition of 3.06%. In the case of CN(C)C(CNC(=S)Nc1cccc(Cl)c1)c1ccccc1 (stereo not drawn), the inhibition is reported as 3.58%. In the case of Nc1cc2c(cc1C(=O)c1cccc(Br)c1)OCCO2, the inhibition is reported as 4.56%. Cc1ccc(NS(=O)(=O)c2cc(NC(=O)c3cc4c(s3)CCCC4)ccc2C)c(C)c1 gave an inhibition of 6.18%. O=C(Nc1cccc(S(=O)(=O)Nc2ccc(Cl)cc2)c1)c1ccc[n+]([O-])c1 showed an inhibition of 8.19%. Molecule COc1ccc(NC(=O)c2cccc(S(=O)(=O)Nc3ccc(Br)cc3)c2)cn1 has an inhibition of 7.12%. Cc1ccc(NS(=O)(=O)c2cc(C(=O)Nc3cccc(N(C)S(C)(=O)=O)c3)ccc2C)c(C)c1 gave an inhibition of 8.69%. CS(=O)(=O)N1CCCC(C(=O)NCCN2CCC(Cc3ccccc3)CC2)C1 (stereo not drawn) showed an inhibition of 3.9%. Work on CCN(CC)C(=O)C(=O)c1ccn(-c2c(C)csc2C(=O)OC)c1 yielded an inhibition of 10.3%. COc1cccc(/C=C(\C#N)C(=O)NC2CCS(=O)(=O)C2)c1 (stereo not drawn) showed an inhibition of -1.08%. Work on Fc1ccc(C2C3=C(Nc4ncnn42)c2ccccc2OC3c2ccncc2)cc1 (stereo not drawn) yielded an inhibition of 1.81%. Brc1ccc(C2C3=C(Nc4ncnn42)c2ccccc2OC3c2ccncc2)cc1 (stereo not drawn) gave an inhibition of 3.46%. Cc1ccc(C2c3c(oc4ccccc4c3=O)C(=O)N2c2nncs2)cc1 (stereo not drawn) showed an inhibition of -7.54%. With COc1ccc(CCNC(=O)c2cc(-c3ccccc3OC)on2)cc1OC the inhibition was -17.8%. In the case of COc1ccc(C(=O)O/N=C2\CCS(=O)(=O)c3sccc32)cc1, the inhibition is reported as -3.81%. O=S1(=O)CCC(=Nc2ccc(Cl)cc2)c2ccsc21 gave an inhibition of 3.58%. With COc1ccc(Cl)cc1S(=O)(=O)Oc1ccc(NC(C)=O)cc1 the inhibition was -3.14%. Molecule C=CCNc1nc(SC)nc2ccsc12 has an inhibition of 19.7%. C=CCSc1nc(NC)c2sccc2n1 showed an inhibition of 64.3%. In the case of Cc1oc(C)c(C(=O)O)c1COc1ccc(C(=O)O)cc1, the inhibition is reported as -4.93%. With CN(C)c1oc(COc2ccc(F)cc2)nc1C#N the inhibition was 0.53%. Molecule COc1ccccc1NC(=O)COC(=O)[C@@H]1CCCN1C(=O)c1cccs1 has an inhibition of 2.35%. COc1ccc(CCNC(=O)CSc2cn(Cc3ccccc3)c3ccccc23)cc1OC gave an inhibition of 0.69%. CCOC(=O)CSc1nnc(-c2ccc(S(=O)(=O)N3CCOCC3)cc2)n1-c1ccccc1 showed an inhibition of 14.9%. Molecule O=C(CNCC1CCCCC1)Nc1ccc(N2CCCCC2)cc1 has an inhibition of 5.47%. With CC1CCCCN1CC(=O)Nc1ccc(N2CCCCCC2)cc1 (stereo not drawn) the inhibition was 7.03%. For O=[N+]([O-])c1ccc(Sc2nnnn2-c2ccccc2)c(Cl)c1, the inhibition was -0.26%. With O=[N+]([O-])c1ccc(Sc2ccccc2)nc1 the inhibition was 1.27%. For O=C(COC(=O)c1cncc(Br)c1)NC1CCCCC1, the inhibition was 0.66%. Molecule Cn1cc(/C=N\NC(=O)C2COc3ccccc3O2)c2ccccc21 (stereo not drawn) has an inhibition of 11.9%. Work on c1cncc(-c2nc(-c3ccco3)cs2)c1 yielded an inhibition of 2.43%. Work on Cc1ccc(S(=O)(=O)Nc2nc(-c3ccc(F)cc3)cs2)cc1 yielded an inhibition of -5.33%. For Cc1ccc(S(=O)(=O)NC(=O)Nc2cc(C)ccc2F)cc1, the inhibition was -4.28%. Molecule COc1ccccc1N1CCN(C(=O)c2ccc(CN3CCOCC3)cc2)CC1 has an inhibition of 4.65%. Work on c1ccc(-c2nc(-c3cccnc3)n[nH]2)cc1 yielded an inhibition of 4.63%. In the case of Nc1n[nH]c(-c2cccc([N+](=O)[O-])c2)n1, the inhibition is reported as 2.42%. With CCCOc1cccc(C2/C(=C(/O)c3ccc(OC)cc3)C(=O)C(=O)N2CCN(C)C)c1 (stereo not drawn) the inhibition was -1.44%. For Cc1ccc(NC(=S)NCCSc2ccc(Cl)cc2)c(C)c1, the inhibition was 17.1%. With COc1cc(CNCc2ccccn2)ccc1OCc1ccccc1Cl the inhibition was 61%. In the case of COc1cc(CNCc2ccccn2)ccc1OCc1c(Cl)cccc1Cl, the inhibition is reported as 56.6%. COc1cc(CNCc2ccccn2)ccc1OCc1ccc(Cl)cc1 showed an inhibition of 31.7%. With COc1cc(CNCc2ccccn2)ccc1OCc1cccc(Cl)c1 the inhibition was 28.4%.
